Assay results published in PubChem BioAssay AID743280 (The Scripps Research Institute Molecular Screening Center, 2014).
In all, about 2,000 compounds went through this assay and about 680 (34%) were called active.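 How the source made its calls: active means mean inhibition across triplicates above the hit cutoff set in the earlier primary screen (cut at about 19% in these data); inactive means the rest.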 These entries were drawn from the full list.

Target: Group 3 secretory phospholipase A2 (Homo sapiens) (UniProt Q9NZ20)
Sequence (Q9NZ20 whole entry, looked up): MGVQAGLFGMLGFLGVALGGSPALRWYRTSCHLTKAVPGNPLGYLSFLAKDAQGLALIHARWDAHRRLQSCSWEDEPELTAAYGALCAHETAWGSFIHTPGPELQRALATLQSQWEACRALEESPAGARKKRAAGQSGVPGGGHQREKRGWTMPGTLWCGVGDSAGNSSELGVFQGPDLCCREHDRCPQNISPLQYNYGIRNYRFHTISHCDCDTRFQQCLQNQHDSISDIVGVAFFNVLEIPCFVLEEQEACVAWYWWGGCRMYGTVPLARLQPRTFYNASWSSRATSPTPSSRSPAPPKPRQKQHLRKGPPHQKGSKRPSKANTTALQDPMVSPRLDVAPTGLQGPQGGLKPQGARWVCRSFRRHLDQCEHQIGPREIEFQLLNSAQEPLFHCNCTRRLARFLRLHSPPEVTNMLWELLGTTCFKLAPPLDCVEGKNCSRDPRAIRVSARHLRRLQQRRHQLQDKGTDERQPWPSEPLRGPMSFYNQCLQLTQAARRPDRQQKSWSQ
Test: human group III sPLA2 inhibitors, confirmation, biochemical, QFRET, triplicate (AID 743280);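 further: 0% = enzyme with DMSO and 100% = DMSO wells lacking enzyme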
Conditions: recombinant hGIII-sPLA2, BODIPY PC-A2 QFRET fluorescence; at 12.2 µM; active compounds read high

Row | SMILES | inhibition
1 | CC(C)(C)c1cc2cccnc2n1Cc1cccc(F)c1 | 13.1% (inactive)
2 | NC(c1csc(NC(=O)Nc2ccccc2Oc2ccccc2)n1)c1ccccc1Cl (stereo not given) | 8.22% (inactive)
3 | Cn1c2c(c(=O)n(C)c1=O)C1c3ccccc3OCC1C(C)(C)O2 (stereo not given) | -1.2% (inactive)
4 | O=C(CSc1nc2ccccc2n1Cc1ccccc1)NNC(=S)Nc1ccccc1 | 15.2% (inactive)
5 | CN(CC(=O)Nc1ccc(N2CCOCC2)cc1)CC(=O)Nc1ccccc1[N+](=O)[O-] | -2.32% (inactive)
6 | O=C(NNC(=S)NC1CCCCC1)c1ccccc1Cl | 31.4% (active)
7 | C#CCCCc1nc2ccccc2c(=O)n1N | 1.47% (inactive)
8 | CC(=O)/C(=N\Nc1ccc(Cl)cc1Cl)Sc1cccc2cccnc12 | -6.23% (inactive)
9 | CCOC(=O)C1(Cc2cccc(OC)c2)CCCN(C(=O)CCSC)C1 (stereo not given) | 2.05% (inactive)
10 | Cc1[nH]c(N)nc(=S)c1CCCNc1ccccc1 | 18.5% (inactive)
11 | CCOc1ccc2[nH]c(=S)sc2c1 | 27.4% (active)
12 | COc1ccc(Cl)cc1C(=O)NNC(=S)NC1CCCC1 | 38.5% (active)
13 | CCCCn1c(N)c(N(CCOC)C(=O)COc2c(C)cccc2C)c(=O)[nH]c1=O | 10.8% (inactive)
14 | CSC1=NN(c2ccccc2)CN(c2ccccc2)N1C | 25.6% (active)
15 | NS(=O)(=O)c1ccc(CCNC(=O)NC2CCCCC2)cc1 | -1.05% (inactive)
16 | O=C(NNC(=S)NC1CC2CCC1C2)c1ccc(Cl)cc1 (stereo not given) | 22.9% (active)
17 | CSc1ccc(NC(=O)/C=C/C(=O)O)cc1 | -0.31% (inactive)
18 | CN(C)S(=O)(=O)c1cccc(NC(=S)N/N=C/C(=O)c2ccccc2)c1 | 33.4% (active)
19 | CCc1cccc(CC)c1NC(=S)NCc1ccc2[nH]c(C)cc2c1 | -6.2% (inactive)
20 | COc1cccc(NC(C)=[N+](C)CCNS(=O)(=O)c2ccc(Cl)cc2)c1 | -1.54% (inactive)
21 | Oc1ccc2ccccc2c1N=Nc1nccs1 | 47.5% (active)
22 | CC(Oc1ccc2ccccc2c1)C(=O)NNC(=S)NC(=O)c1ccco1 (stereo not given) | 22.6% (active)

Row | SMILES | inhibition
23 | Cc1c(NC(=S)NCc2ccc(F)cc2)cccc1[N+](=O)[O-] | 3.91% (inactive)
24 | C/C(=N\NC(=O)CSc1nc2ccccc2c(=O)n1-c1ccccc1C)c1cccs1 | -11% (inactive)
25 | COc1ccnc(NC(=S)N2CCN(c3ncc(C(F)(F)F)cc3Cl)CC2)c1 | 19% (inactive)
26 | CC(C)(c1ccccc1)c1ccc(OCCN)cc1 | 0.24% (inactive)
27 | C/C(=N/NC(=O)c1cc(Cl)ccc1O)C12CC3CC(CC(C3)C1)C2 | 15.1% (inactive)
28 | COc1ccc(C(=O)Nc2sc(C)c(C)c2CN2CCOCC2)cc1 | 8% (inactive)
29 | CC(=O)NC(c1cccs1)c1cc(Br)c2cccnc2c1O (stereo not given) | 19.7% (active)
30 | S=c1[nH]nc(-c2ccco2)n1/N=C/c1ccccc1 | 13.8% (inactive)
31 | Cc1cccc(C)c1NC(=O)CN1C(=O)C(C)Oc2ccccc21 (stereo not given) | 3.96% (inactive)
32 | CC(C)c1ccc(Nc2nnc(SCC(=O)c3nnc(-c4ccccc4)o3)s2)cc1 | 6.4% (inactive)
33 | COc1ccc(C(N)c2csc(NC(=O)Nc3cccc(C(F)(F)F)c3)n2)cc1 (stereo not given) | 23% (active)
34 | CCCCCCCCCCOC(=O)C[N+](C)(C)CC1CCCCC1O (stereo not given) | 4.96% (inactive)
35 | CCc1cc(-c2n[nH]c(=S)n2CC(C)C)cs1 | 24.9% (active)
36 | Brc1ccccc1C1Nc2cccc3cccc(c23)N1 | 58.1% (active)
37 | Nc1ccc2c(c1)C(O)c1ccc(Cl)cc1-2 (stereo not given) | 26.1% (active)
38 | CCOC(=O)NC(=O)/C(C#N)=C\c1ccccc1 | -5.62% (inactive)
39 | CC[C@]1(O)C[C@@H]2CN(CCc3c([nH]c4ccccc34)[C@@](C(=O)OC)(c3cc4c(cc3OC)N(C)[C@H]3[C@@](O)(C(=O)OC)[C@H](OC(C)=O)[C@]5(CC)C=CCN6CC[C@]43[C@@H]65)C2)C1 | 10.2% (inactive)
40 | Nc1ccc(Nc2ccccc2)cc1 | 17.8% (inactive)
41 | Cc1c(Cl)cccc1NC(=S)NCc1ccc2c(c1)OCO2 | 13.1% (inactive)
42 | CCNC(=S)Nc1ccc(OC(F)(F)F)cc1 | 10.7% (inactive)
43 | Cc1cc(-c2n[nH]c(=S)n2-c2ccc(C)c(C)c2)no1 | 24.4% (active)
44 | CC(C)c1cc(C(=O)N/N=C/c2ccoc2)c(O)c(C(C)C)c1 | 9.71% (inactive)

Row | SMILES | inhibition
45 | Cc1nnc(Sc2nc3c(c(=O)[nH]c(=O)n3C)n2Cc2ccccc2)s1 | -3.34% (inactive)
46 | CCCCOc1ccc(CSC(=N)N)cc1[N+](=O)[O-] | 25.2% (active)
47 | Cc1ccc(-c2csc(NNC(=O)c3ccccc3)n2)cc1 | 56.7% (active)
48 | CC(=O)Oc1ccc2c(c1)C(=O)c1ccccc1C2=O | 1.09% (inactive)
49 | Cc1ccc(NC(=S)NNC(=O)CSc2nnc(SCc3ccccc3Cl)s2)cc1 | 3% (inactive)
50 | Nc1[nH]c(C(=O)c2ccccc2)c(-c2ccc(Br)cc2)c1C(=O)NC1CC1 | 12.2% (inactive)
51 | c1ccc(C2=Nc3cccc4cccc(c34)N2)cc1 | 50.5% (active)
52 | COc1ccc(NC(=O)C2C3C=CC(C3)C2C(=O)NCc2ccccn2)c(OC)c1 (stereo not given) | 1.31% (inactive)
53 | Cc1cccc(-n2cnc(C(=O)NNC(=S)Nc3ccccc3)c2)n1 | 46.5% (active)
54 | O=C(/C=C/c1c(Cl)cccc1Cl)NCc1ccccc1 | 3.51% (inactive)
55 | CCOC12CC(C)(C)CC(C)(CC3=C1C(=O)CC(C)(C)C3)C2 (stereo not given) | 0.63% (inactive)
56 | COC(=O)C(C)n1cnc2c(nnn2-c2ccc(F)cc2)c1=O (stereo not given) | 1.8% (inactive)
57 | COc1ccccc1OCC(=O)OCn1c(SC)nnc(C)c1=O | -3.63% (inactive)
58 | Cc1ccc(C2Nc3ccccc3C(=O)N2CCN2CCNC2=O)cc1 (stereo not given) | -3.41% (inactive)
59 | O=C(N/N=C/c1cc(Cl)cc([N+](=O)[O-])c1O)C(O)(c1ccccc1)c1ccccc1 | 35.7% (active)
60 | COc1cc(NS(=O)(=O)c2ccc3ccccc3c2)c2ncccc2c1 | 11% (inactive)
61 | CC(C(=O)Nc1ccccc1-c1ccccc1)N1CCOCC1 (stereo not given) | 3.12% (inactive)
62 | COc1ccc(C(=O)NC(=S)NNC(=O)c2c(-c3ccccc3)noc2C)cc1 | 35.4% (active)
63 | CC(NC(=O)COC(=O)Cn1cc(C(F)(F)F)ccc1=O)c1ccccc1 (stereo not given) | 0.6% (inactive)
64 | COc1cc(/C=N/n2c(C)n[nH]c2=S)ccc1OCc1ccccc1 | 6.69% (inactive)
65 | S=C(NNC(=S)NC1CC2CCC1C2)NC1CC2C=CC1C2 (stereo not given) | 22.1% (active)
66 | CCOc1ccc(/C=N/NC(N)=S)cc1 | 12.7% (inactive)

Row | SMILES | inhibition
67 | Cn1cc(Cl)c(C(=O)NNC(=S)Nc2cccc(Cl)c2)n1 | 42.3% (active)
68 | COCCCNC(=O)CNC(=S)N(Cc1cc(OC)c(OC)c(OC)c1)C1CCCC1 | 7.62% (inactive)
69 | CCN(CC(=O)NC1CCS(=O)(=O)C1)S(=O)(=O)c1ccccc1 (stereo not given) | -6.89% (inactive)
70 | CCCCn1c(=S)[nH]c2ccccc2c1=O | 12.9% (inactive)
71 | CCN(Cc1ccccc1)C(=O)CN1C(=S)NC(C)(C)CC1C (stereo not given) | 8.88% (inactive)
72 | COc1ccc(C(=O)NNC(=S)NC(=O)c2ccccc2)cc1 | 22.1% (active)
73 | O=C(OC12CC3CC(CC(C3)C1)C2)c1ccc(NCc2cc(O)ccc2O)cc1 | 42.8% (active)
74 | COc1cc(OC)cc(C2=Cc3ccccc3C(CC(=O)c3ccco3)N2c2ccc(-c3cnc(OC)nc3)cc2)c1 (stereo not given) | 1.48% (inactive)
75 | Cc1ccc(C2CC(c3cccc(C)c3)n3nc(N)nc3N2)cc1 (stereo not given) | 6.67% (inactive)
76 | O=C(NNC(=S)Nc1ccc(Br)cc1Cl)c1ccco1 | 32.4% (active)
77 | Cc1cc(NCCc2c[nH]c3ccccc23)ccc1Oc1cccnc1 | 10.5% (inactive)
78 | CC1=CC(C)(C)NC(=S)N1c1ccccc1 | 14.3% (inactive)
79 | Cc1c(C(=O)N/N=C/c2ccccc2)[nH]c2c([N+](=O)[O-])cccc12 | -5.71% (inactive)
80 | CN(C)c1ccc(NC(=O)NC2CCCCN(Cc3ccc(Cl)cc3)C2=O)cc1 (stereo not given) | 6.59% (inactive)
81 | C=CCn1c(C23CC4CC(CC(C4)C2)C3)n[nH]c1=S | 27.1% (active)
82 | N#CC1(Nc2ccc(-c3ccc(Cl)cc3)cc2)CCCC1 | 24.4% (active)
83 | COc1ccc2c(c1)c(=Cc1ccc(N(C)C)cc1)c1cc(-c3ccccc3)[n+](C)n12 | 45.1% (active)
84 | C=CCNc1scc(-c2ccccc2)[n+]1CC=C | 10.9% (inactive)
85 | O=C(NNC(=S)Nc1ccc(F)cc1)[C@H]1C[C@@H]1c1ccccc1 | 35.9% (active)
86 | O=C(NNc1ccccn1)c1ccc(Cl)nc1 | 25.9% (active)
87 | CC(=O)c1nnn(-c2ccc(Cl)cc2C#N)c1C | 1.06% (inactive)
88 | NC(Cc1ccccc1)c1csc(Nc2cc(Oc3ccccc3)ncn2)n1 (stereo not given) | 9.47% (inactive)

Row | SMILES | inhibition
89 | NC[C@H](Cc1ccccc1)NCCc1cc(C(F)(F)F)cc(C(F)(F)F)c1 | 23.4% (active)
90 | COc1ccccc1OCCn1c(SCC(N)=O)nc2ccccc21 | 13.8% (inactive)
91 | Cc1ccc2sc(NNC(=O)c3ccc4c(c3)OCCO4)nc2c1C | 38.7% (active)
92 | O=C(Nc1cccc(F)c1)c1cc(-c2ccco2)nc2ccccc12 | 9.4% (inactive)
93 | CCOc1ccc(Br)cc1CSC(=N)N | 26% (active)
94 | N=C(N)SCc1cccc2ccccc12 | 23.3% (active)
95 | COCCn1c(SCC(=O)Nc2cc(OC)ccc2OC)nc2c(c1=O)SC(C)C2 (stereo not given) | -3.55% (inactive)
96 | C/C(=N\Nc1ccc(Cl)nn1)c1ccccc1O | 7.83% (inactive)
97 | Cc1ccccc1NC(=O)C1CCN(c2ncccn2)CC1 | -1.34% (inactive)
98 | O=C(COc1ccc(S(=O)(=O)NCc2ccccc2)cc1)N1CCOCC1 | -1.27% (inactive)
99 | Cc1cc(-n2nc(C)cc2C)n2ncc(-c3ccccc3)c2n1 | 14.7% (inactive)
100 | O=C(NN1C(=O)C2C3C=CC(C3)C2C1=O)c1ccco1 (stereo not given) | 1.65% (inactive)
101 | O=C1C(=O)N(Cc2ccc(-c3ccsc3)cc2)c2ccc(OC(F)(F)F)cc21 | 32.9% (active)
102 | CC(C)=CCCC1(C)C=Cc2c(ccc3c2[nH]c2cc(O)c(C)cc23)O1 (stereo not given) | -8.08% (inactive)
103 | Cc1ccc(S(=O)(=O)N2CCOCC2)cc1C(=O)NC(=S)N(Cc1ccccc1)C(C)C | 21.7% (active)
104 | O=C(CCl)NNc1cccc(Cl)n1 | 74.6% (active)
105 | CC(C)CC(=O)NC(=S)NNC(=O)c1cccc([N+](=O)[O-])c1 | 31.6% (active)
106 | O=C(NC(=S)Nc1ncccn1)c1ccccc1Br | 10.1% (inactive)
107 | Cc1cccc(NC(=S)NCCN(C2CCCCC2)C2CCCC2)c1 | 15.1% (inactive)
108 | Cc1sc2nc(SCC(=O)c3ccc(O)c(O)c3)n(Cc3ccco3)c(=O)c2c1C | -10.3% (inactive)
109 | Cc1cccc(N2CCN(c3ccc(NC(=O)/C=C\C(=O)O)cc3)CC2)c1 | 7.11% (inactive)
110 | C/C(=N\NC(=S)Nc1ccc(C)cc1)c1cc2ccccc2o1 | 40.2% (active)
